Test results taken from PubChem BioAssay (Tox21).
Values without a mark were called inactive. Where a call stands in place of a potency, no number is given. Activity calls are given as the source filed them. The call rests on the fitted dose curve.

target: Muscarinic acetylcholine receptor M1 (Homo sapiens) (UniProt P11229); assay: Cholinergic receptor muscarinic 1 (CHRM1) small molecule agonists, cell-based qHTS assay (AID 1963589); details: CHRM1-CHO cells, agonist mode, calcium flux fluorescence; series mostly up to 76.8 µM; activation: at the top concentration; further: nearly all actives have a fitted effect of over 35% in size
Sequence (P11229 whole entry, looked up): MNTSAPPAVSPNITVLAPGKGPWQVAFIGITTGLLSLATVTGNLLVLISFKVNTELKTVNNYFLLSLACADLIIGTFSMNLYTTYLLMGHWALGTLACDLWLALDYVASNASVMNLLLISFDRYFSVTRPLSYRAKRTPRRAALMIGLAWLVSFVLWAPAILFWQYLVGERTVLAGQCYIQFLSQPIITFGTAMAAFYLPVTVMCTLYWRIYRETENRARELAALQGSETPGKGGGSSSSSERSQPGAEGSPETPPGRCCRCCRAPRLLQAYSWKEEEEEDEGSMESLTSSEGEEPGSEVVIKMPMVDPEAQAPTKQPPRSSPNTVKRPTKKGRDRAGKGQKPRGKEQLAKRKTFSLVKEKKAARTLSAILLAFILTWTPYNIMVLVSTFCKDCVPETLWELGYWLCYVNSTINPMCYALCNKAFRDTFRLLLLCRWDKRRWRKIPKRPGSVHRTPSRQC
From the text: National Center for Advancing Translational Sciences [NCATS]
Division of Preclinical Innovation [DPI]
U.S. Environmental Protection Agency [EPA]
National Institutes of Environmental Health Sciences [NIEHS]
National Toxicology Program [NTP]
U.S. Food and Drug Administration [FDA]
The CHRM1 is a muscarinic receptor. This receptor plays a crucial role in learning and memory processes and has long been identified as a promising therapeutic target for the improvement of cognitive decline in Alzheimer's disease (AD). The CHRM1-CHO cell line stably expressing human muscarinic acetylcholine receptor M1 (CHRM1) can be used for screening agonists and antagonists of interactions between CHRM1 and its ligands. The CHRM1-CHO Calcium Flux Assay is a homogeneous fluorescence-based assay for detecting the intracellular calcium level using FDSS kinetic plate reader system.
CHRM1-CHO cells were dispensed at 1000 cells/3uL/well in 1536-well black-clear bottom plates using a Multidrop Dispenser. After the assay plates were incubated at a 37 C/5% CO2 incubator for 18 h, 3 uL of Dye Loading Buffer was transferred to the assay plate by a Flying Reagent Dispenser. The assay plates were incubated at 37 C for 1h. For agonist mode, 23 nL of compounds dissolved in DMSO, positive controls or DMSO only was transferred to the assay plate by a pin tool. […] Each test compound was measured at 15 concentrations in three independent runs.
Potency means the concentration at half of the fitted maximal effect.

Row | SMILES | Potency | activation
1 | CCNc1nc(Cl)nc(NC(C)(C)C#N)n1 | inactive | 
2 | ClCCOCCCl | inactive | 
3 | C=CCc1ccccc1O |  | -1.2%
4 | CS(=O)(=O)Cl |  | 1.85%
5 | Oc1cc(Cl)ccc1Cl | inactive | 
6 | CCCCC(CC)COC(=O)c1ccc(C(=O)OCC(CC)CCCC)c(C(=O)OCC(CC)CCCC)c1 (stereo not given) | inactive | 
7 | Clc1ccc(C(Cl)(Cl)Cl)cc1 | inactive | 
8 | BrCCBr | inactive | 
9 | Nc1cccc2ccccc12 | inactive | 
10 | Nc1ccc(Cl)cc1N |  | 2.68%
11 | Cc1ccc(N)c(N)c1 | inactive | 
12 | ClCc1ccccc1CCl |  | -0.219%
13 | CC12CC1(C)C(=O)N(c1cc(Cl)cc(Cl)c1)C2=O (stereo not given) | inactive | 
14 | COC(=O)Nc1nc2ccccc2[nH]1 | inactive | 
15 | C=C(C)CCl | inactive | 
16 | [N-]=[N+]=[N-] | inactive | 
17 | CCCOC(=O)c1cncn1C(C)c1ccccc1 (stereo not given) |  | 3.78% [at 35.3 µM]
18 | N#CC(Cl)(Cl)Cl |  | 0.369%
19 | C1CN2CCC1CC2 |  | 0.118% [at 35.3 µM]
20 | c1ccc(-c2cccc(-c3ccccc3)c2)cc1 | inactive | 

Row | SMILES | Potency | activation
21 | CC1(C)CC(=O)CC(C)(C)N1[O] |  | 0.459%
22 | Brc1ccc(Oc2ccccc2)cc1 | inactive | 
23 | CCNc1nc(Cl)nc(NCC)n1 | inactive | 
24 | Cc1ccccc1O | inactive | 
25 | CCc1cnc(C2=NC(C)(C(C)C)C(=O)N2)c(C(=O)O)c1 (stereo not given) | inactive | 
26 | Clc1cccc(C(Cl)(Cl)Cl)n1 | inactive | 
27 | CC1CN1 (stereo not given) |  | -0.0351%
28 | CCC(=O)C(CC(C)N(C)C)(c1ccccc1)c1ccccc1 (stereo not given) | inactive | 
29 | O=C1c2ccccc2C(=O)N1SC(Cl)(Cl)Cl | 49 µM (active) | 
30 | CC(C)OC(=O)Nc1cccc(Cl)c1 |  | 0.191%
31 | Clc1ccc(C(Cl)(Cl)Cl)cn1 |  | -0.0476%
32 | OC(c1ccc(Cl)cc1)(c1cncnc1)c1ccccc1Cl (stereo not given) | inactive | 
33 | Clc1cccc(Cl)c1 | inactive | 
34 | N#CC(c1ccccc1)c1ccccc1 | inactive | 
35 | CNC(=O)CSP(=S)(OC)OC | inactive | 
36 | C=CC=O |  | 1.75%
37 | [CH3][Sn]([CH3])([Cl])[Cl] | inactive | 
38 | Nc1cc(Cl)cc(C(=O)O)c1Cl | inactive | 
39 | CC(C)CCON=O |  | 1.2%
40 | CCCCC(CC)COC(=O)c1c(Br)c(Br)c(Br)c(Br)c1C(=O)OCC(CC)CCCC (stereo not given) |  | -0.292% [at 35.3 µM]
